# PINK1 modulator = A Quantitative High throughput Screen to Identify Chemical Modulators of PINK1 Expression | Potency, µM (doses to about 76.6 µM), for the others: at the highest dose activation (PINK1 increase), usual class: activators | AID 624263, 2012 | PINK1 immunofluorescence, high-content cytometry, 24 h | actives 0.2% (n = 410,000); active = well fitted activation curve with a large enough effect; inconclusive = small, poorly fitted or top-dose-only effect; cell line not stated here; note: % of control where 0% means no effect; nearly all actives have a fitted effect of over 65% in size
#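 Decision-based qHTS: stable cells, 24 h exposure to five compound concentrations, CCCP as control. Fixed cells stained for PINK1 plus nuclear, mitochondrial and cell markers, cytometer read.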
# SW480 rerep = A quantitative high throughput screen for small molecules that induce DNA re-replication in SW480 colon adenocarcinoma cells; Potency, µM (titrated, usually from 46.1 µM), without a hit: top-dose re-replication activation, actives largely listed as activators; SW480 DNA re-replication, Hoechst DNA content imaging, 48 h; AID 624297, 2012; actives 1.8% (n = 340,000); note: % of control where 0% means no effect; nearly all actives have a fitted effect of over 55% in size
#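 DNA re-replication was detected as more nuclei of elevated Hoechst intensity after 48 hr exposure to compound (23 nL pinned per well of 250 cells).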
# KB-3-1 cytotox = qHTS assay for MDR1-selective chemotherapeutics: Primary screen using the parental adenocarcinoma cell KB-3-1 | Potency, µM (titrated, usually from 46.1 µM), actives largely listed as cytotoxic | actives 1.4% (n = 400,000) | KB-3-1 viability, CellTiter-Glo ATP luminescence, 72 h; note: % is set by controls: 0 for no effect and ±100 for the full control effect; nearly all actives have a fitted effect of over 60% in size
#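 KB-3-1 parental drug-naive adenocarcinoma cells in DMEM/10% FBS, incubated 72 h at 37 C with pin-transferred compounds across a concentration series. Viability by CellTiter-Glo luminescence; concentration-response curves fitted after normalization.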
# KB-V1 cytotox = qHTS assay for MDR1-selective chemotherapeutics: Primary screen using the drug-selected MDR subline cells KB-V1; KB-V1 MDR cells viability, CellTiter-Glo, 72 h; Potency, µM (highest dose often 46.1 µM), actives largely listed as cytotoxic; actives 3.4% (n = 400,000); AID 1347076, 2019; note: % is set by controls: 0 for no effect and ±100 for the full control effect; nearly all actives have a fitted effect of over 60% in size
#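 KB-V1, DMEM (no phenol red) + 10% FBS; cpd pin-transferred, titration series; 72 h, 37 degrees C; CellTiter-Glo, luminescence. Data normalized, curve-fit.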
# TSG101-PTAP inh = qHTS Assay for Iinhibitors of HIV-1 Budding by Blocking the Interaction of PTAP/TSG101 | Fluorescence polarization, FITC-PTAP peptide / Tsg101 binding | 340,000 tested, under 10 active | AID 493005, 2010 | Tumor susceptibility gene 101 protein (Homo sapiens), Q99816 | Potency, µM (top dose mostly 115 µM), for the others: at the top dose activity change, negative = inhibition, actives largely listed as inhibitors; active = well fitted inhibition curve with a large enough effect in the main read-out, with a control signal flat, not every such curve was filed as active; inconclusive = small, poorly fitted or top-dose-only effect, or effect the other way, or a change in a side signal; inactive = no such curve, though single readings can be large or run the other way; note: % of control where 0% means no effect
# Target sequence (Q99816 whole entry, looked up): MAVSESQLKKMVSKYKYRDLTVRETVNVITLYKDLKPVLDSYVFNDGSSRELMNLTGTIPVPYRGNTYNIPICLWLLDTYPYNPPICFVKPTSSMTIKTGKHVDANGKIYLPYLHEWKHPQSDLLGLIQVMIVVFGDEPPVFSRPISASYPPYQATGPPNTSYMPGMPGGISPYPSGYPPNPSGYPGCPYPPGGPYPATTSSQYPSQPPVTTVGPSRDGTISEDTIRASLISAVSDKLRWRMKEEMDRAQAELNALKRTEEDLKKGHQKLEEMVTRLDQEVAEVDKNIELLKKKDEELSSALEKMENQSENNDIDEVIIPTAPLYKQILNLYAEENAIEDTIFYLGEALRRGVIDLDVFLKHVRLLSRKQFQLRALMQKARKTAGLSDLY
#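 Tsg101 binding domain (10 uM final) was mixed with compound and a FITC-labeled PTAP peptide (50 nM final) in HEPES pH 7.5 buffer with NaCl, Tween 20, EDTA and TCEP; fluorescence polarization was read after 20 min at r.t.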
# MCF10A rerep = A quantitative high throughput screen for small molecules that induce DNA re-replication in MCF 10a normal breast cells; MCF 10A DNA re-replication, Hoechst nuclear intensity, 48 h; Potency, µM (titrated, usually from 46.1 µM), without a hit: at the highest dose activity, positive = re-replication, actives largely listed as activators; actives 2.9% (n = 350,000); AID 624296, 2012; note: % of control where 0% means no effect; nearly all actives have a fitted effect of over 50% in size
# Numbers without * were called inactive; i = inactive; ? = inconclusive; . = not tested or not shown; [ ] = dose if it differs, or a comment. In the library only some 6.8% were active in any assay of this set; here they are far more common. Unless noted, calls come from the whole dose curve; as a rule, active = well fitted curve in the direction sought with a large enough effect; inconclusive = small, poorly fitted or top-dose-only effect, or another doubt; inactive = no such curve, though single readings can be large; an effect the other way counts as inactive or inconclusive. Potency is the fitted concentration of half-maximal effect.
SMILES,PINK1 modulator,SW480 rerep,KB-3-1 cytotox,KB-V1 cytotox,TSG101-PTAP inh,MCF10A rerep
COc1cc(NC(=O)CCN2CCN(Cc3ccccc3)CC2)cc(OC)c1,-0.8%,-0.4%,i,i,-3.8%,10.4%
CN(Cc1cn(C)nc1-c1ccc(Oc2ccccc2)cc1)Cc1cnc2ccccn12,1.4%,-3.5%,i,i,-0.6%,23.1µM*
CCCCOc1ccc(CONS(=O)(=O)c2ccc(NC(C)=O)cc2)cc1Cl,-2.4%,-1.1%,i,14.6µM*,-3.5%,20.6µM*
Cc1ccc2ccc(C(Nc3ccccc3)c3ccccc3)c(O)c2n1 (stereo not drawn),.,.,4.11µM*,?,.,.
Cc1ccc2c(c1)[C@H]1[C@H](CO2)[C@H](c2ccccc2)[C@]2(C)C(=O)Nc3cc(Cl)ccc3C(=O)N12,1.0%,?,?,?,-0.8%,9.2µM*
COc1ccc(NC(=O)C#Cc2ccccc2)cc1OC,-1.4%,26.8%,18.4µM*,?,0.7%,9.8%
COc1ccc2nc(C)cc(Nc3ccc(C)cc3)c2c1,1.1%,-0.2%,i,i,0.4%,?
Cc1ccc(OCc2nc(-c3ccccn3)no2)c(Br)c1,-1.7%,-16.6%,i,i,-5.4%,?
COc1ccc2c(c1)OC[C@H]1[C@H]2N2C(=O)c3cc(OC)ccc3NC(=O)[C@@]2(C)[C@H]1c1ccccc1,8.4%,?,i,?,0.2%,16.4µM*
CCCCCCNC(=O)c1cc(-c2ccco2)nc2ccccc12,-0.2%,2.1%,?,i,-3.7%,27.6%
COc1ccc(CNC(=O)c2cn(Cc3ccc(S(=O)(=O)N(C)C)cc3)c(=O)s2)cc1,-0.2%,.,?,23.1µM*,.,.
COc1ccc(CCNC(=O)c2cc3sccc3n2Cc2ccc(Cl)cc2)cc1OC,0.0%,.,.,.,.,.
CN1CCN(S(=O)(=O)c2ccc(N3CCN(S(=O)(=O)/C=C/c4ccccc4)CC3)nc2)CC1,-2.9%,?,i,i,-1.9%,7.31µM*
Cc1ccc(Cl)cc1NC(=O)CCNC(=O)N1CC(=O)Nc2ccccc21,-1.4%,?,i,i,-2.4%,12.5%
CCCC1CCC(=NNC(=O)CNc2ccc(OC)cc2)CC1 (stereo not drawn),2.7%,14.6µM*,i,i,-3.7%,-70.7%
COc1cccc(NC(=O)N2CCc3nc(NCc4cccc(Oc5ccccc5)c4)ncc3C2)c1,1.3%,.,8.2µM*,?,.,.
Cc1cccc(-n2c(CCn3nc(C)c([N+](=O)[O-])c3C)n[nH]c2=S)c1,11.2µM*,9.5%,i,i,-5.9%,-5.8%
CCn1c2ccccc2c2nnc(SCN3C(=O)c4ccccc4C3=O)nc21,-1.8%,-2.6%,?,8.2µM*,-5.5%,2.6%
COc1cccc(CNS(=O)(=O)c2ccc3[nH]c4c(c3c2)CCCCC4)c1,22.9%,.,20.6µM*,20.6µM*,.,.
COc1cccc(NC(=O)C2C3CCC4C(CCC32)C4(Cl)Cl)c1 (stereo not drawn),12.8%,-116.4%,i,11.6µM*,-2.1%,3.6%
CN(C)S(=O)(=O)c1cccc(NC(=O)CSc2nc3ccccc3n2-c2ccccc2)c1,1.1%,?,?,2.31µM*,-3.2%,?
CC(Sc1nc(-c2ccc(F)cc2)cs1)C(=O)N1c2ccccc2CC1C (stereo not drawn),1.2%,?,i,?,2.5%,20.6µM*
O=S(=O)(Nc1ccc(-c2ccc(N3CCCC3)nn2)cc1)c1ccc(Br)cc1,2.7%,.,i,i,.,.
COc1ccc(C(=O)Nc2ccc(SC(F)F)cc2)cc1,-0.6%,-8.0%,i,?,0.4%,6.5%
COc1ccc(-c2cc3ccc(O)c(CN4CCC(C)CC4)c3oc2=O)cc1,-0.3%,.,.,.,.,.
SMILES,PINK1 modulator,SW480 rerep,KB-3-1 cytotox,KB-V1 cytotox,TSG101-PTAP inh,MCF10A rerep
CSc1cccc(Nc2nc3c(S(=O)(=O)c4ccccc4)nnn3c3ccc(Cl)cc23)c1,-0.5%,.,i,i,.,.
CCC(CC)C(=O)Nc1cccc(C(=O)N2CCOCC2)c1,3.7%[38.3 µM],-5.3%,i,i,-2.5%,-2.7%
COc1ccc(-c2c(C)c3ccc(O)c(CN4CCC(C)CC4)c3oc2=O)cc1OC,2.3%,.,i,i,.,.
CCOC(=O)N1CCN(C(=O)c2cc(-c3ccncc3)nc3ccccc23)CC1,9.3%,18.4µM*,?,?,1.8%,?
Cc1ccc(S(=O)(=O)N2CCN(c3nc(-c4cccs4)cc4ccccc34)CC2)cc1,1.7%,.,.,.,.,.
CC(C)(C)c1ccc(OCC(=O)Nc2ccncc2)c(Br)c1,8.3%,-2.4%,?,?,4.3%,14.6µM*
C=CCOc1ccc(/C=N/O)cc1Cl,-0.3%,-1.2%,11.6µM*,i,-0.6%,0.5%
CC(C)c1ccc2c(c1)CC[C@H]1[C@](C)(CN)CCC[C@]21C,-0.6%,?,?,?,3.7%,4.2%
Cn1c2ccccc2c(=O)c2c(=O)n(C3CCCCC3)c(-c3cccs3)nc21,-1.5%[38.3 µM],0.8%,?,11.6µM*,-0.8%,?
COc1cccc(CN2CCN(c3cccc(C(F)(F)F)c3)CC2)c1OC,2.0%[38.3 µM],14.9%,i,20.6µM*,.,?
C[N+](C)(C)CC/C=C1/c2ccccc2CSc2ccccc21,3.5%,-1.3%,i,i,-2.7%,-0.7%
COC(=O)[C@@]12C[C@@H](CC(=O)NCc3cccs3)C(=O)N(CCc3ccc(OC)c(OC)c3)C1=CCC(C)(C)C2,.,.,i,?,.,.
Cc1ccc(-c2nnc(NC(=O)c3ccco3)s2)cc1,0.7%,-12.6%,i,i,0.5%,-14.7%

# From PubChem BioAssay
